m-calpain inh: blocks pig calpain II enzyme activity; purified calpain II, fluorogenic peptide substrate, 30 min; inhibition, % at 16 µM; 0.37% of 220,000 active;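 active = inhibition above about 50%, limit read from the data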
L929 necroptosis: blocks zVAD induced death of L929 cells; viability rescue, % at 10 µM; AID 1377; 0.38% of 220,000 active; L929 zVAD necroptosis rescue, ATP luminescence, 24 h; with zVAD 60 µM;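 active = activation, scaled between plate controls, above about 75%, limit read from the data; inactive = activation under that limit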
Mcl1 Bid PPI: Mcl-1/Bid interaction inhibition; 0.97% of 220,000 active; TR-FRET Mcl-1/Bid-Dy647 peptide binding, 1536-well; inhibition, % at 21.7 µM;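 active = compounds that cut the binding signal by more than half at the single screening dose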;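 note: His-tagged Mcl-1 with europium anti-His antibody binding Bid BH3 peptide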
Target sequence (Q07820 whole entry, looked up): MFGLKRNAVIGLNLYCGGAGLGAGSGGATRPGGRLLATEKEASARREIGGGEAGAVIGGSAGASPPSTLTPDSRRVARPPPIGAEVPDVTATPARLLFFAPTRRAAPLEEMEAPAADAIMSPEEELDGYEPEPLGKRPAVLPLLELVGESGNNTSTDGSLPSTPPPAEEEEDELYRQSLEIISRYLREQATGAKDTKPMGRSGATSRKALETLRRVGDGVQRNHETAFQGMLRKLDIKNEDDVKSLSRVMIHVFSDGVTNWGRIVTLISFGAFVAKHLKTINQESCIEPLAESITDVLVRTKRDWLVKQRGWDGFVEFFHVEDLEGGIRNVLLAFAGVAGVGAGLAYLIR
Mcl1-Noxa inh: disrupts binding of human Mcl-1 to Noxa peptide | Q07820 | TR-FRET Mcl-1/Noxa peptide binding, 2 h | inhibition, % at 21.7 µM | 1.5% of 220,000 active | AID 1022;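 active = compounds that cut the protein-peptide binding signal by more than 50% relative to plate controls in a single-dose test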;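 note: His-tagged Mcl-1 with rhodamine Noxa BH3 peptide and terbium anti-His antibody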
TNF death inh: inhibitors of TNF-alpha induced necroptosis in Jurkat FADD-/- cells; Jurkat FADD-/- TNF necroptosis rescue, ATP luminescence, 24 h; 0 = TNF only, 100 = no-TNF cells; activation (protection from cell death), % at 10 µM; AID 463075; 0.068% of 220,000 active;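 active = activation, meaning protection from cell death, of at least 50% relative to plate controls; inactive = activation below 50%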;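 note: necroptosis triggered by 40 ng/mL TNF-alpha added together with compound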
Mcl-1 Bim block: disrupts Bim peptide binding to human Mcl-1. Q07820. AID 1009. 0.1% of 190,000 active. Bead-based flow cytometry, Bim peptide-Mcl-1 binding. inhibition, % at 10 µM; in the data active = inhibition above about 40%
Numbers stand for hits; – = inactive; · = not tested or not shown. Shown are actives, neighbours in structure and some others; about 2.8% of the full set was active somewhere.

SMILES | m-calpain inh | L929 necroptosis | Mcl1 Bid PPI | Mcl1-Noxa inh | TNF death inh | Mcl-1 Bim block
c1csc(Cc2nc3ccccc3[nH]2)c1 | – | – | – | – | 64.9 | –
CC(=O)Nc1cccc(C(=O)/C=C/c2ccc(/C=C/C(=O)c3cccc(NC(C)=O)c3)cc2)c1 | – | – | 59 | – | – | –
Nc1nc(NCCN2CCOCC2)nc(NCc2ccccc2)c1[N+](=O)[O-] | – | – | – | – | – | ·
Cc1cc(N2CCCC2)nc2ccc(NC(=S)NC(C)C)cc12 | – | – | – | 61 | – | –
Cc1cc(C)c2c(N)c(C(=O)Nc3ncc(C)s3)sc2n1 | – | – | – | – | – | –
Cc1[nH]c2ccccc2c1/C=C/c1nc2ccccc2c(=O)[nH]1 | – | – | 64 | 74 | – | ·
CC(=O)Nc1ccc(C(=O)/C=C/c2ccco2)cc1 | – | – | – | 61 | – | –
O=C(CSc1ncn[nH]1)Nc1cc(S(=O)(=O)N2CCCC2)ccc1Cl | – | – | – | – | – | –
Cc1cc(C(=O)Nc2ccc3[nH]ccc3c2)no1 | – | – | – | – | – | ·
CC(NCc1ccccc1)C1COc2ccccc2O1 (centres undefined) | – | – | 60.0 | · | – | –
CN(C)c1ccc(-c2ccccc2)nn1 | – | – | – | – | – | –
COc1ccccc1CNC(=O)/C=C/c1ccc(Br)o1 | – | – | – | 69.6 | – | –
O=[N+]([O-])c1ccc(NCCCNS(=O)(=O)c2ccc(Cl)cc2)c(Cl)c1 | 71.2 | – | – | – | – | –
CC(=O)NN1C(=O)/C(=C\c2ccc(O)cc2)SC1=S | – | – | – | – | – | –
COc1cccc(OC)c1OCCCCn1cnc2ccccc2c1=O | – | – | 51 | – | – | –
Cc1ccc2c(c1)N(CCC(=O)NCCN1CCOCC1)C(=O)CO2 | – | – | – | 51.6 | – | –
O=C(O)c1ccc(CS(=O)(=O)Cc2ccccc2F)o1 | – | · | 91.9 | – | – | –
COc1cc(/C=C2/SC(=Nc3ccc(O)cc3)NC2=O)cc(OC)c1O | – | – | – | 50.6 | – | –
NC(=O)[C@@H]1CCCNc2c(I)cc([N+](=O)[O-])cc2C(=O)N[C@@H](CO)C(=O)N[C@@H](Cc2ccc(O)cc2)C(=O)N1 | – | – | – | – | – | –
CN1CCN(CCCN2c3ccccc3Sc3ccc(Cl)cc32)CC1 | – | – | – | 77.2 | – | –
COc1ccc(C(c2nnnn2CC2CCCO2)N2CCN(c3ccccc3)CC2)cc1 (centres undefined) | – | – | – | – | – | –
O=C(CSc1nc2cc(Cl)ccc2s1)Nc1cccc(S(=O)(=O)N2CCOCC2)c1 | – | – | – | – | – | –
CC(=O)N1CCN(CC(=O)Nc2cccc(S(=O)(=O)N3CCCCCC3)c2)CC1 | – | – | – | – | – | –
Nc1scc2c(C(=O)N/N=C/c3ccc(Cl)cc3)nn(-c3ccccc3)c(=O)c12 | – | – | – | 93.6 | – | –
O=C(Nc1nc(-c2cccs2)cs1)c1ccco1 | – | – | – | – | – | –
SMILES | m-calpain inh | L929 necroptosis | Mcl1 Bid PPI | Mcl1-Noxa inh | TNF death inh | Mcl-1 Bim block
CCOC(=O)C(=O)N1CCC(C(=O)OC)CC1 | – | – | – | – | – | –
CS/C(=N\S(=O)(=O)c1cccs1)NC(=O)CSc1nc2ccccc2s1 | – | – | – | 52.8 | – | –
O=C(CN1C(=O)CSc2ccc(S(=O)(=O)N3CCOCC3)cc21)NCc1cccnc1 | – | – | – | 54.5 | – | –
COc1ccc(OC)c(Nc2ccc(Nc3cc(OC)ccc3OC)nn2)c1 | – | – | – | 54.1 | – | –
CCCCn1c(SCc2ccc(C(=O)OC)o2)nc2cc(S(N)(=O)=O)ccc21 | – | – | – | – | – | –
O=C(Nc1cnn(Cc2ccc(F)cc2)c1)C(c1ccccc1)c1ccccc1 | 53.2 | – | – | – | – | –
COc1ccc(Cn2nc(C)n(N(C)c3ncc(C(F)(F)F)cc3Cl)c2=O)cc1 | – | – | – | – | – | –
Cc1ccc(Cl)cc1Nc1nc(-c2sc(NC(=O)c3ccccc3)nc2C)cs1 | – | – | 100 | 106 | – | –
Cc1cccc(N(Cc2cc3ccccc3[nH]c2=O)S(C)(=O)=O)c1 | – | – | – | – | – | –
Cc1cccc(NC(=O)CSc2nnc(-c3ccco3)c(-c3ccco3)n2)c1 | – | – | – | 96 | – | –
CCOC(=O)c1sc(NC(=O)COC(=O)Cn2cnc3ccccc32)c(C(=O)OCC)c1C | – | – | – | – | – | –
O=C(Nc1ccccc1F)c1ccc(CSc2ccccc2)o1 | – | – | – | – | – | –
O=C(Nc1ccc(-c2nc3ccc(NC(=O)c4cccs4)cc3[nH]2)cc1)c1cccs1 | – | – | 84 | 65 | – | –
COc1ccc2c(c1)O[C@@H](c1ccc3c(c1)OCO3)[C@H](OC(=O)Nc1cc(OC)c(OC)c(OC)c1)C2=O | – | – | – | – | – | –
CC(=O)c1ccc(NC(=O)Nc2ccc3c(c2)N(C)C(=O)CS3)cc1 | – | – | – | 61 | – | –
Cc1cc(C(=O)OCC(=O)c2ccc3c(c2)NC(=O)CO3)c2ccccc2n1 | – | – | 63 | – | – | –
Cc1nnc(SCC(=O)N2N=C(c3ccc(Cl)cc3)CC2c2ccco2)[nH]c1=O (centres undefined) | – | – | – | 53.3 | – | –
c1ccc(CCNc2ncnc3c2nnn3Cc2ccccc2)cc1 | – | – | – | – | – | –
COCCNc1ccc([N+](=O)[O-])cc1C(=O)Nc1cccc(C)n1 | – | – | – | – | – | –
CCN(CC)c1ccc(/C=N/N2CCN(Cc3ccccc3)CC2)cc1 | – | – | – | 75.4 | – | –
COc1ccccc1Nc1ccc(Nc2ccccc2OC)nn1 | – | – | – | – | – | –
COc1cccc(-c2nn(-c3ccccc3)cc2CN2CCCO2)c1 | – | – | – | – | – | –
CCCCOC(=O)C(C)Sc1n[nH]c(=O)[nH]c1=O (centres undefined) | – | – | – | – | – | –
COc1cccc(C(=O)Nc2cccc(C(=O)NCC(C)C)c2)c1 | – | – | – | – | – | –
O=C1c2ccccc2C(=O)N1Cc1cc(-c2ccc(Cl)cc2)no1 | · | – | · | · | – | ·
SMILES | m-calpain inh | L929 necroptosis | Mcl1 Bid PPI | Mcl1-Noxa inh | TNF death inh | Mcl-1 Bim block
COc1ccc(/C=N/NC(=O)c2ccc(Br)cc2)c(OC)c1 | – | – | – | – | – | –
Cc1nc(NC(=O)c2ccccc2)sc1-c1csc(NCc2ccccc2)n1 | – | – | – | – | – | –
CS(=O)(=O)N(CCc1ccccc1)CC(=O)NCC1CCCO1 (centres undefined) | – | – | – | – | – | –
CC(C)Nc1nc2n(c(=O)n1)CCN2C(C)C | – | – | – | – | – | –
CC(=O)N1N=C(c2ccc(Cl)cc2)CC1c1ccco1 (centres undefined) | – | – | – | – | – | ·
CC(C)(C)C1CCC(C(=O)OCC(=O)c2ccc[nH]2)CC1 (centres undefined) | – | – | – | – | – | –

High-throughput results deposited in PubChem BioAssay by several laboratories.
